High-throughput results (PubChem BioAssay)
Only some compounds are listed: those with a hit (about 2.4% of all), similar ones and a draw of the others.
D2 ag-1 = human D2 receptor agonism in beta-arrestin assay; DiscoveRx PathHunter D2 beta-arrestin, luminescence, 90 min; 100% = 57 uM dopamine signal; activation, % (no concentration beside the values); hit rate 0.084% among 360,000; AID 624465; in the data active = activation above about 40%
Target sequence (P14416 whole entry, looked up): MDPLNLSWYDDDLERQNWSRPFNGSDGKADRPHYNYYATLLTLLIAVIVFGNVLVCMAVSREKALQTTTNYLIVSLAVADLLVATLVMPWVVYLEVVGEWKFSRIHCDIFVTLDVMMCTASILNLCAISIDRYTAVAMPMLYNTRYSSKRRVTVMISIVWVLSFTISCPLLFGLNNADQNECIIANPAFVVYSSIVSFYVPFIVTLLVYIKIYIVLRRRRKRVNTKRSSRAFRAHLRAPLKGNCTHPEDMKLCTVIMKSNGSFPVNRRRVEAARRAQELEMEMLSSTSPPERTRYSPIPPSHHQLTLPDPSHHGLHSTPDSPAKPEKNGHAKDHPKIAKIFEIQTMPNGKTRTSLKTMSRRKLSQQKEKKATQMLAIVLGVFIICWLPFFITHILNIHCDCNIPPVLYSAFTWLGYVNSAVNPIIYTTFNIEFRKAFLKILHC
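DiscoveRx PathHunter D2 beta-arrestin cells (2,100/well) attached overnight, then compound-stimulated 90 min at 37 C in HBSS/10 mM HEPES/0.1% Tween-20 buffer; beta-galactosidase complementation read by luminescence after 1 h at ambient temperature. Dopamine 57 uM final (EC100) as control.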
D2 antag = D2 dopamine receptor (human) antagonism. HEK293 TREx D2 cells, calcium flux, dopamine EC80. AID 485344. hit rate 2% among 340,000. P14416. inhibition, % at 10 µM; in the data active = inhibition above about 30%; inactive = below that, where a call was filed; note: 0% is about no effect
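Cells plated overnight at 30 C with tetracycline; no-wash calcium dye, 30–90 min RT; 10 s baseline; compound pinned; 180 s read; EC80 dopamine added; another 180 s read.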
D2 ag-2 = agonists of human D2 dopamine receptor; P14416; HEK293 T-REx D2 cells, calcium flux agonist mode; activation, % at 2 µM; hit rate 0.53% among 340,000; AID 485358;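 active = activation over 3 SD above normal in the single-dose calcium agonist read, cut at about 30% in these data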; note: 0% is about no effect
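Tetracycline-induced HEK293 T-REx cells with force-coupled D2 receptor, plated overnight at 30 C, loaded with no-wash calcium dye. After a 10 s baseline, compound was pin-added and calcium flux read kinetically for 180 s; calcium rises flagged agonists.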
D2 PAM-1 = potentiates the human D2 dopamine receptor allosterically; DiscoveRx D2 beta-arrestin cells, luminescence, 90 min; 100% = 57 uM dopamine signal; hit rate 0.23% among 360,000; P14416; potentiation, % (test concentration not listed); in the data active = potentiation above about 50%
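PathHunter beta-arrestin assay in DiscoveRx D2 cells. Compounds were added with an EC20 of dopamine (50 nM final) for 90 min at 37 deg C. Luminescence was read 1 h after detection reagent, with 57 uM dopamine as the EC100 control.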
D2 PAM-2 = positively modulates the human D2 dopamine receptor allosterically; P14416; HEK293 T-REx D2, calcium flux, EC20 dopamine potentiation; potentiation, % at 10 µM; hit rate 0.34% among 340,000; AID 485347;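 active = potentiation over 3 SD above the plate norm, cut at about 30% in these data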; note: 0% is about no effect
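Primary screen. Calcium kinetics in induced HEK293 T-REx D2 cells: compound pre-addition 180 s, EC20 dopamine, 180 s more.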
The depositor's hits bear a star; ? = inconclusive; · = no result given.

SMILES | D2 ag-1 | D2 antag | D2 ag-2 | D2 PAM-1 | D2 PAM-2
Cn1c(CCN2CCCC2)nc2cc(NS(=O)(=O)c3ccc(Cl)cc3)ccc21 | 1.2 | 2.7 | -0.1 | -28.1 | -5.9
CC1(C2CC2)NC(=O)N(CC(=O)NCc2ccc(Cl)cc2Cl)C1=O (stereo unspecified) | -8.7 | 40.0* | 0.1 | -2.8 | 12.3
COC(=O)c1sc(=S)n(-c2ccccc2OC)c1N | -0.8 | 0.3 | -0.4 | -1.9 | 31.3*
C(=C\c1ccccc1)/CN1CCN(C(c2ccccc2)c2ccccc2)CC1 | · | 52.7* | · | · | ·
CCOc1ccc(OCC)c(NC(=O)CCc2c(C)nc3c(c2C)c(=O)n(C)c(=O)n3C)c1 | · | · | 0.2 | · | -2.1
CC(=O)c1sc(N/N=C\c2ccc(Br)cc2)nc1C | 5.5 | 1.8 | 1.3 | 12.7 | 9.7
CCN(CC)c1ccc2cc(-c3nc(-c4ccc(OC)cc4)cs3)c(=O)oc2c1 | ? | 71.0* | 100.6* | 24.7 | -19.0
NC(=Nc1ccccc1)Nc1ccccc1 | 9.1 | 55.8* | 79.1* | -5.8 | -16.6
CN(C)S(=O)(=O)c1ccc(C(=O)NCCS(=O)(=O)N2CCN(c3ccccc3)CC2)cc1 | · | · | 0.7 | · | 4.6
COc1cc(NC(=O)CCCn2c(=O)oc3ccccc32)cc(OC)c1 | -0.8 | · | · | -9.5 | ·
CC(C)CC(=O)Nc1ccc(C(=O)CN2C(=O)NC3(CCOc4ccccc43)C2=O)cc1 (stereo unspecified) | 2.1 | 1.4 | 0.3 | 13.3 | 32.9*
O=C(O)CC(NC(=O)c1ccco1)c1ccco1 (stereo unspecified) | -2.7 | -2.8 | 0.8 | 4.7 | -0.6
Cc1oc2c(c1C(=O)c1ccc(Cl)cc1)C(=O)C(=O)c1ccccc1-2 | 14.7 | 0.8 | -0.1 | 108.5* | 3.0
COc1ccc2ccc3c(c2c1)N=CC1(O3)N(C)c2ccccc2C1(C)C (stereo unspecified) | 13.4 | 1.9 | 1.2 | 71.1* | 9.4
COc1cc(F)c(C2=CC(=O)C[C@H](c3ccc(Cl)cc3)C2)cc1F | -5.1 | 34.8* | 0.5 | -11.1 | -6.7
O=C(CSc1n[nH]c(-c2ccc(S(=O)(=O)N3CCCCC3)cc2)n1)Nc1nccs1 | 0.5 | 39.2* | 0.6 | -1.6 | -0.3
S=C(NCC1CCCO1)Nc1ccc(Nc2ccccc2)cc1 (stereo unspecified) | -1.4 | 40.0* | 0.8 | -8.5 | -3.6
CCN1CCN(S(=O)(=O)c2ccc(Cl)c(C(=O)NC3CCCC3)c2)CC1 | 3.2 | 46.6* | -0.4 | -5.5 | -6.9
CCC(C(=O)Nc1ccc(C(C)C)cc1)n1nc(C)n2c(cc3cc(C)ccc32)c1=O (stereo unspecified) | · | · | 0.3 | · | -0.4
COC(=O)CCC(=O)OC1(C)C(=O)C=C2C=C(C3CC3)N(CC3CC3)C=C2C1=O (stereo unspecified) | 7.4 | 16.8 | 4.4 | 17.5 | -13.2
Cc1cc(C)cc(OCC(=O)NCC(c2ccc(Cl)cc2)N2CCCCC2)c1 (stereo unspecified) | · | · | -0.5 | · | -16.9
COc1ccc(C(=O)NCc2ccco2)cc1S(=O)(=O)N1CCOCC1 | -2.3 | 10.3 | 0.4 | -2.8 | -6.9
O=C(NC1CCN(Cc2ccccc2)CC1)c1ccc2c(c1)OCCCO2 | -3.8 | 30.3* | 0.7 | -30.2 | -22.9
CC1(C)CC(=O)c2sc(NS(=O)(=O)c3ccccc3)nc2C1 | 0.2 | -5.8 | 0.5 | -9.9 | 7.9
CCCN1CCN(CCCNC(=O)c2cc3c(=O)oc4ccc(C)cc4c3s2)CC1 | -1.5 | 5.4 | 0.0 | -11.1 | 34.4*
SMILES | D2 ag-1 | D2 antag | D2 ag-2 | D2 PAM-1 | D2 PAM-2
COc1ccc(CCNC(=O)C2Cc3ccccc3C(=O)O2)cc1 (stereo unspecified) | -0.8 | 8.5 | 0.5 | -4.4 | 9.2
COc1cc(NS(C)(=O)=O)cc(OC)c1OC | 2.5 | 30.4* | 0.3 | 1.6 | 1.0
CN(CC(=O)NCCc1ccc(S(N)(=O)=O)cc1)CC(=O)Nc1ccc(Cl)c(C(F)(F)F)c1 | 1.7 | · | · | -16.0 | ·
Cc1cccc(OCC(=O)Nc2ccc(Cl)c(-c3nc4ccccc4[nH]3)c2)c1 | · | · | -0.2 | · | 4.4
COc1ccc(S(=O)(=O)n2nc(C)c(S(=O)(=O)N3CCC(C)CC3)c2C)cc1C | · | · | -0.1 | · | 3.8
O=C(Nc1ccc(Br)cc1)c1cc(S(=O)(=O)N2CCc3ccccc32)ccc1F | · | · | · | · | -17.6
